PAX8 inh HTS = PAX8 transcriptional activity inhibition | RMG-I TPO-luciferase reporter, SteadyGlo, 24 h | actives 1.2% (n = 360,000) | inhibition, % at 12.6 µM;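 active = mean replicate inhibition at least 60% with every replicate also reaching 60%; inconclusive = only one of the two criteria is met; inactive = mean below 60% and not all replicates reaching 60%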;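 note: luciferase light reporting Pax8 driven TPO promoter activity; plate controls were median of neutral control wells for no effect and mitoxantrone controls for full effect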
PGC1a acetyl inh = lowers PGC1a acetylation signal in U2OS cells; AlphaScreen anti-acetyl-lysine; with virally co-expressed GCN5 acetyltransferase; inhibition, % at 15.6 µM; actives 0.17% (n = 350,000); AID 651687;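 active = every replicate shows inhibition of at least 40%; inconclusive = mean inhibition at least 40% but some replicate below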;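 note: 0% = neutral control wells and 100% = positive control wells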
EWS-Fli inh = EWS/Fli transcriptional activity inhibition | A673 NR0B1-luciferase reporter, viability-normalised | inhibition, % at 12.6 µM | actives 0.67% (n = 350,000) | AID 651661;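 active = mean inhibition of at least 50% after viability correction, with every replicate also passing that limit; inconclusive = mean reaches 50% but only one of two replicates passes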;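 note: firefly luciferase signal divided by Alamar Blue viability fluorescence both relative to DMSO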
MITF TRPM1 inh = reduces MITF-dependent TRPM1 promoter luciferase signal; actives 0.83% (n = 330,000); inhibition, % at 12.5 µM; SK-MEL-5 TRPM1 promoter luciferase, 24 h;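 active = mean inhibition across replicates of 60% or more, whatever share of single replicates reaches that level; inconclusive = some that reach 60%, reason not given; inactive = mean inhibition across replicates below 60%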
LGR2 inh = Drosophila LGR2 receptor signaling inhibition | actives 0.35% (n = 380,000) | HEK293 LGR2, CRE-luciferase, bursicon-stimulated, 4 h | inhibition, % at 9.99 µM;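 active = drop in luminescence signal, shown as inhibition above about 50% in the replicate tests, limit read from the data, passing the limit was not always enough; inconclusive = probably only some replicates passing the limit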;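 note: agonist challenge used bursicon conditioned medium at about half maximal strength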
LMP1 NFkB inh = reduces LMP1-driven NF-kappaB luciferase signal; LMP1-induced NF-kappaB luciferase reporter cells, luminescence; AID 504558; inhibition, % at 12.5 µM; actives 0.69% (n = 350,000); in the data active = inhibition above about 41%; inconclusive = no clear call, values can overlap the other calls;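 note: 0% = neutral control wells and 100% = reference inhibitor control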
DNA binding = small molecule DNA binding by fluorescence polarization. AC35, µM (doses to about 68 µM), for inactives: at the top dose activity change, negative = DNA binding. shares compounds with EWS-Fli inh. salmon sperm DNA acridine orange fluorescence polarization. actives 2% (n = 640);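 active = fitted curve reaches a 35% signal fall AC35 below twice the sample's top valid tested dose, actives reach about 48 µM in these data; inactive = the rest, including activity in the rising direction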;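 note: lower polarization ratio signals compound binding to DNA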
The depositor's hits bear a star. This is a sample that favours compounds with a hit; in the whole collection about 2.2% have one here.

O=C(C[C@@H]1C=C[C@H](NS(=O)(=O)c2ccc(F)cc2)[C@@H](CO)O1)NCc1ccccc1F was read as PGC1a acetyl inh -4, EWS-Fli inh -6 and LGR2 inh -14.
For COc1ccc(C=NNc2nc3ccccc3s2)cc1 the results were PAX8 inh HTS 18, PGC1a acetyl inh -18, EWS-Fli inh 66*, MITF TRPM1 inh 11, LGR2 inh 78*, LMP1 NFkB inh inconclusive and DNA binding -7%.
For COC(=O)[C@]1(C)CCC[C@@]2(C)C3CC[C@@]4(C)C[C@]3(CCC21)CC(=O)N4 (some centres undefined) the results were PAX8 inh HTS 6, EWS-Fli inh -3, MITF TRPM1 inh 1, LGR2 inh 12 and LMP1 NFkB inh 5.
OC[C@H]1[C@@H](c2ccc(C#CC3CCCC3)cc2)[C@@H]2CN(CCC(F)(F)F)CCCCN12 was read as PAX8 inh HTS 24, PGC1a acetyl inh -60, EWS-Fli inh 52*, LGR2 inh 7 and DNA binding -9%.
C[C@@H]1CN([C@H](C)CO)C(=O)c2cc(NC(=O)Cc3ccccc3)ccc2O[C@@H](C)CCCCO[C@@H]1CN(C)Cc1ccc(Cl)c(Cl)c1 was read as PAX8 inh HTS 6, EWS-Fli inh 6 and LGR2 inh 4.
`C[C@@H]1CCCCO[C@@H](CN(C)C(=O)c2ccccc2)[C@H](C)CN([C@@H](C)CO)C(=O)c2cc(NS(=O)(=O)c3ccc(F)cc3)ccc2O1` gave PAX8 inh HTS -3, PGC1a acetyl inh 0, EWS-Fli inh 4 and LGR2 inh 4.
`O=C(c1nnsc1S(=O)c1ccc(Cl)cc1)N1CCOCC1` (centres undefined) gave PAX8 inh HTS 112*, PGC1a acetyl inh -39, EWS-Fli inh 78*, MITF TRPM1 inh 88*, LMP1 NFkB inh 23 and DNA binding -10%.
CC1(C(=O)NCc2ccco2)Cc2c(-c3cccc(C(N)=O)c3)ccnc2O1 (centres undefined) was read as PGC1a acetyl inh 6, EWS-Fli inh 53*, LGR2 inh -20 and DNA binding -11%.
`C[C@H]1CN([C@@H](C)CO)C(=O)c2cccc(NC(=O)Nc3ccc4c(c3)OCO4)c2O[C@@H]1CN(C)S(=O)(=O)c1ccc(F)cc1` gave PAX8 inh HTS -11, PGC1a acetyl inh 5, EWS-Fli inh -5 and LGR2 inh -18.
For CCOc1ccc(N=C2C(=O)Nc3ccc(C)c(Br)c32)cc1 the results were PAX8 inh HTS 2, EWS-Fli inh 52*, MITF TRPM1 inh 11, LGR2 inh -3, LMP1 NFkB inh 4 and DNA binding -8%.
For CCN1/C(=C/C=C/c2oc3ccc(-c4ccccc4)cc3[n+]2CC)Oc2ccc(-c3ccccc3)cc21 the results were PAX8 inh HTS 98*, PGC1a acetyl inh 34, EWS-Fli inh 90*, MITF TRPM1 inh 102*, LGR2 inh 37, LMP1 NFkB inh 44* and DNA binding 22µM*.
Screening CC(C)(C)c1ccc(Oc2ccc(N)cn2)cc1 returned PAX8 inh HTS 14, PGC1a acetyl inh -3, EWS-Fli inh 71*, LGR2 inh -15 and DNA binding -14%.
`O=C1CCCC2=C1C(c1ccccn1)Nc1ccc(C(=O)c3ccccc3)cc1N2` (centres undefined) gave PAX8 inh HTS 3, EWS-Fli inh 80*, MITF TRPM1 inh 10, LGR2 inh 4, LMP1 NFkB inh -1 and DNA binding -6%.
O=C(NC1CCCC1)N1CCCCN2[C@@H](CO)[C@@H](c3ccc(/C=C/c4ccccc4)cc3)[C@@H]2C1 was read as PAX8 inh HTS 104*, PGC1a acetyl inh -3, EWS-Fli inh 73*, LGR2 inh 26 and DNA binding 9%.
COc1ccc(S(=O)(=O)Nc2ccc3c(c2)C(=O)N([C@H](C)CO)C[C@@H](C)[C@@H](CN(C)Cc2ccc(C(=O)Nc4ccccc4N)cc2)O3)cc1 was read as PGC1a acetyl inh 7, EWS-Fli inh 56*, LGR2 inh -9 and DNA binding -1%.
Screening C[C@@H]1CN([C@H](C)CO)C(=O)c2cc(-c3cccnc3)cnc2O[C@H]1CN(C)C(=O)c1cccc(F)c1 returned PGC1a acetyl inh -3, EWS-Fli inh -5 and LGR2 inh 4.
For C[C@@H]1CN([C@@H](C)CO)C(=O)c2cc(N(C)C)ccc2O[C@H]1CN(C)Cc1ccc(C(=O)Nc2ccccc2N)cc1 the results were PAX8 inh HTS -21, PGC1a acetyl inh 3, EWS-Fli inh 63*, LGR2 inh 9 and DNA binding -7%.
Screening C[C@H](CO)N1C[C@H](C)[C@@H](CN(C)CC2CC2)Oc2c(NC(=O)CCCCCC(=O)Nc3ccccc3N)cccc2C1=O returned LGR2 inh 11.
`CCC(NC(=O)Nc1ccc(O)cc1)(C(F)(F)F)C(F)(F)F` gave PGC1a acetyl inh -21, MITF TRPM1 inh 8 and LMP1 NFkB inh -5.
For CCOc1cc2[nH]c(=S)n(Cc3ccc(C(=O)NCCN(CC)CC)cc3)c(=O)c2cc1OCC the results were PAX8 inh HTS -33, PGC1a acetyl inh -49, EWS-Fli inh 58*, MITF TRPM1 inh 3, LGR2 inh -11, LMP1 NFkB inh 0 and DNA binding 3%.
`COc1ccc(S(=O)(=O)N2CCCCN3[C@H](C2)[C@@H](c2ccc(C#CCC(C)C)cc2)[C@@H]3CO)cc1` gave PAX8 inh HTS -2, PGC1a acetyl inh -17, EWS-Fli inh 8 and LGR2 inh 5.
For COc1cc(-c2coc3c(C(=O)NCc4ccc(C(F)(F)F)cc4)cccc23)ccc1O the results were PAX8 inh HTS 14, EWS-Fli inh 62*, LGR2 inh -2 and DNA binding 7%.
Screening Cc1ccc(S(=O)(=O)Nc2ccc3c(c2)C(=O)N([C@@H](C)CO)C[C@@H](C)[C@@H](CN(C)C(=O)Nc2cccc4ccccc24)OCCCC[C@@H](C)O3)cc1 returned PAX8 inh HTS 68*, PGC1a acetyl inh -10, EWS-Fli inh 12 and LGR2 inh 8.
`CC(C)(C)[S@](=O)N1Cc2cc(C(=O)NCc3ccccc3F)nc(-c3cccc(-c4cccnc4)c3)c2[C@@H]1CCO` gave PAX8 inh HTS 0, PGC1a acetyl inh -2, EWS-Fli inh 9 and LGR2 inh -14.

Screening results from PubChem BioAssay.
